# Assay results reported in PubChem BioAssay AID1851 (National Center for Advancing Translational Sciences (NCATS), 2009).
# Values joined by “and” are separate entries in the source; they are usually repeats but may differ in a detail not shown here. Equal entries are not always repeated. Among all 16,000 compounds or so, about 2,600 (16%) were called active. Inconclusive results (about 20%) are left out. The list is a sample of the results. Values without a mark were called inactive. The call rests on the fitted dose curve; in most records, active means well fitted curve in the direction sought with a large enough effect; inconclusive means small, poorly fitted or top-dose-only effect, or effect the other way; inactive means no such curve, though single readings can be large or run the other way.
# Biological target: Cytochrome P450 2D6 (Homo sapiens) (UniProt P10635)
# Sequence (P10635 whole entry, looked up): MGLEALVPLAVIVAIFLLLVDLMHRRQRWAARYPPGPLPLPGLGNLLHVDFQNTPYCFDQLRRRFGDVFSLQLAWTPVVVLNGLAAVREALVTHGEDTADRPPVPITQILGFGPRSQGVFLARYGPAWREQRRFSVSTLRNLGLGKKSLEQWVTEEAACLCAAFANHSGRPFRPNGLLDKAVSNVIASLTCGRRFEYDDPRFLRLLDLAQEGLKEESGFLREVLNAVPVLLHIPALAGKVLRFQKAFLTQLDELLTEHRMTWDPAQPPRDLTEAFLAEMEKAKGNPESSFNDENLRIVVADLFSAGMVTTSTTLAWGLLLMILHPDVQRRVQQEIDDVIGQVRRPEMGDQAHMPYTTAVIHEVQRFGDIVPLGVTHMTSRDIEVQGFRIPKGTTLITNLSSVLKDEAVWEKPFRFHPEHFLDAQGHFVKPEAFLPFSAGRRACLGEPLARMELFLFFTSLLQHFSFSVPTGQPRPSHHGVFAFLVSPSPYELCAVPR
# Experiment: Cytochrome panel assay with activity outcomes
# Conditions: recombinant CYP, pro-luciferin dealkylation, luminescence, p450-cyp2d6; series mostly up to 57.1 µM; activity, negative = inhibition: at the top concentration
# On the % scale 0 is the no-effect control and ±100 the full control effect.
Structure (SMILES),"activity, negative = inhibition",AC50
CCCCCCCCCCCCCCCC(=O)C(F)(F)F,-3.23%,
Cc1cc(C)n(Cc2ccc(NC(=O)c3ccc(COc4ccccc4Br)cc3)cc2)n1,-11.6%,
COCCn1c(=S)[nH]c2cc(C(=O)NC(C)C)ccc2c1=O,18.7%,
C[C@@H](C(=O)O)[C@@H]1C[C@@]1(C)[C@@H](NC(=O)OCc1ccccc1)c1ccccc1,-0.73%,
c1nc(NCCc2cnc[nH]2)c2[nH]cnc2n1,-17.7% [at 11.4 µM],
Cc1cc(C)c(-c2noc(C(=O)OC(C)(C)C)c2C(=O)OC(C)(C)C)c(C)c1,-5.04%,
CCCNC(=O)OC[C@@H]1O[C@H](CCO/N=C\C[C@H]2C=C[C@H](OC(C)=O)[C@@H](COC(C)=O)O2)C=C[C@@H]1Oc1ccc(OC)cc1,-15.6% [at 11.4 µM],
O=C(CCN1C(=O)/C(=C/c2cccc(Br)c2)SC1=S)NNC(=O)c1cccnc1,-8.93%,
COCCn1c(=O)cnc2cnc(Nc3cccc(OC)c3)nc21,-5.08%,
Cc1ccc(CS(=O)(=O)CCC(=O)NCCCN2CCCC2=O)cc1,-2.33%,
CCN(CC)Cc1nc2c(c(=O)[nH]1)C1(CCCC1)Cc1ccccc1-2,-51.6%,
Cn1c(=O)c2c(nc(C(=N)SCC(=O)O)n2C)n(C)c1=O,1.35% [at 11.4 µM],
NC1CCN(c2cccc(Cl)n2)CC1,,10 µM (active)
COc1ccccc1CN1CCC2(CC1)CCN(C(=O)c1c(C)noc1C)CC2,,7.94 µM (active)
Clc1ccc(CO[C@@H](Cn2ccnc2)c2ccc(Cl)cc2Cl)cc1,,0.2 µM (active)
COC(=O)C1CCN(CC(=O)Nc2sc3c(c2C#N)CCC3)CC1,,1.12 µM (active)
COc1ccc(CNc2ccnc(-c3ccc(N(C)C)cc3)n2)c(OC)c1,,12.6 µM (active)
NC(=NCc1ccccc1)NC(=O)c1nc(Cl)c(N)nc1N,,15.8 µM (active) and 5.01 µM (active)
CCOC(=O)c1c(NC(=O)CCc2ccc(CC)o2)sc(C)c1C,-3.27%,
CCOC(=O)c1nnn(-c2nc(OC)nc(N3CCCCC3)n2)c1-c1ccccc1,,17.8 µM (active)
Cc1ccc(OCC(=O)Nc2ccccc2N2CCOCC2)c(C)c1,-28.3%,
Cc1ccc(NC(=O)CCC(=O)NNC(=O)c2cccs2)c(C)c1,-9.16%,
O=C(O)C[C@H](Cc1ccc2c(c1)OCO2)C(=O)O,-3.42% [at 11.4 µM],
CC1(C)Oc2ccc(C#N)cc2[C@H](N2CCCC2=O)[C@H]1O,3.54%,
O=C(O)c1cc(C(=O)C(=O)c2cc(C(=O)O)c(O)c3ccccc23)c2ccccc2c1O,-0.777% [at 11.4 µM],
C[C@@H]1CCCN(CP(=O)(c2ccccc2)c2ccccc2)C1,6.3% [at 11.4 µM],

Structure (SMILES),"activity, negative = inhibition",AC50
NC(N)=NC(N)=Nc1ccccc1 (tested in a mixture with another compound),-8.99% [at 11.4 µM],
COc1ccc(C(C(=O)NC2CCCC2)N(Cc2ccc(F)cc2)C(=O)c2ccn[nH]2)cc1OC (stereo not drawn),-3.02%,
CN(C)C(=O)c1ccc(-c2nc(Nc3ccncc3)c3ccccc3n2)cc1,-6.54%,
N#Cc1cccc(NC(=O)N2CCCC3(CCN(C(=O)c4cnccn4)CC3)C2)c1,-0.699%,
N#CC(C#N)=CNCCN1CCN(C=C(C#N)C#N)CC1,5.03% [at 11.4 µM],
COc1ccc(-c2nc3cnc(OC)nc3n(C)c2=O)cc1,-0.979%,
CCOC(=O)N1CCC(NC(=O)CCC(=O)N2CC(C)Oc3ccc(C)cc32)CC1 (stereo not drawn),-4.46%,
CC(=O)OC[C@@H]1O[C@H](CCO/N=C\[C@@H](C)[C@H](OCc2ccccc2)C(C)C)C=C[C@@H]1OC(C)=O,-18.8% [at 11.4 µM],
NC(=O)CNC(=O)[C@@H]1CC2(CC(c3ccccc3)=NO2)CN1C(=O)c1ccc(Br)cc1 (stereo partly drawn),-20%,
C[C@H]1COC(=O)[C@H]2CCCN2C(=O)[C@@H](C)COC(=O)[C@H](Cc2ccccc2)NC1=O,2.57% [at 11.4 µM],
CCCCC1(C)NC(=O)c2c(C)sc(C(=O)OCC)c2N1 (stereo not drawn),5.24%,
CC1CCC(NC(=O)CC(C)(C)Cc2nc3ccccc3c(=O)[nH]2)CC1 (stereo not drawn),-11.4%,
NC(N)=NC(N)=Nc1ccccc1,2.4%,
Cc1cnc(CNc2ccnc(-c3cccc(NS(C)(=O)=O)c3)n2)cn1,4.19%,
Cc1cccc(CNc2ncncc2-c2ccc(C(=O)N(C)C)cc2)c1,-9.23%,
O=C(Cn1cnc([N+](=O)[O-])n1)N/N=C/c1ccccc1O,24.4%,
Cc1cc(N2CCOCC2)ccc1/C=C1\SC(=O)N(C(C)C)C1=O,-6.56%,
COC(=O)/C=C\c1cc(O)ccc1O,-4.4%,
Nc1cc(C(=O)O)[nH]c(=O)n1,6.45% [at 11.4 µM],
COc1ccccc1NC(=O)Cn1cncc1-c1ccc([N+](=O)[O-])cc1,-5.83%,
COn1c(SCc2ccc(C)cc2C)nc2ccccc2c1=O,,6.31 µM (active)
CCOC(=O)c1ccc(N2C(=O)CC(Nc3ccc(CCO)cc3)C2=O)cc1 (stereo not drawn),-5.73%,
Cc1ccc(C(=O)N/N=C\c2ccc[nH]2)cc1[N+](=O)[O-],-6.03%,
CCCNC(=O)c1c(C)cc(=O)oc1C,-29%,
C#CCCCO/N=C1/C[C@@H](O)[C@@H](O)[C@@H]2[C@H]3C(=O)N(c4ccc(F)cc4F)C(=O)[C@@H]3CC[C@H]12,-3.2% [at 11.4 µM],
CC(C)(N=NC(C)(C)C1=NCCN1)C1=NCCN1,6.75% [at 11.4 µM],

Structure (SMILES),"activity, negative = inhibition",AC50
CC[C@H](NC(=O)c1c(C)c(-c2ccccc2)nc2ccccc12)c1ccccc1,2.4%,
COc1cc(-c2nnc(COC(=O)c3c4c(nc5ccccc35)CCCC4)o2)cc(OC)c1OC,22.5%,
COc1cccc(-c2ccc3ncnc(NCc4cccnc4)c3c2)c1,,10 µM (active)
CCCCCCCCn1cc(C(C)=O)c(=O)[nH]c1=O,-17.1%,
O=C(O)/C=C\C(=O)Nc1ncn[nH]1,3.54% [at 11.4 µM],
COc1cccc(OCc2nnc(SCC(=O)NCc3ccco3)n2C)c1,-15%,
O=C(N/N=C/c1ccc(O)cc1)c1ccc(COc2cc(Cl)ccc2Cl)o1,-29.6%,
COc1cccc([C@H](O)Cn2cc(-c3ccc(CON=C(C)C)cc3)nn2)c1,4% [at 11.4 µM],
CCCCn1c(NCc2ccccc2NS(=O)(=O)c2ccc(C)cc2)nc2ccccc21,,0.501 µM (active)
COCCCN1C(=O)C(=O)/C(=C(/O)c2ccc(OC)cc2C)C1c1cccnc1 (stereo not drawn),-1.26%,
Cn1c(=O)c(-c2cc(F)cc(F)c2)nc2cnc(N3CCOCC3)nc21,-1.51%,
CC(C)CC(C(=O)NCC1CCCO1)N(C(=O)Cn1nnc(-c2ccc(F)cc2)n1)c1cccc(C(F)(F)F)c1 (stereo not drawn),,12.6 µM (active)
O=c1c(-c2cc(F)cc(F)c2)nc2cnc(N3CCOCC3)nc2n1-c1ccccc1,0.324%,
N#C[C@H]1CN[C@H](N)N[C@@H]1N,8.31% [at 11.4 µM],
Cc1cccc(CNc2nc(-c3ccc4c(c3)OCO4)nc3ccccc23)c1,,20 µM (active)
FC(F)(F)c1ccccc1-c1nccc(NCc2cccs2)n1,,25.1 µM (active)
CCOc1cc(C#N)c(NC(=O)c2cccnc2)cc1OCC,-7.18%,
C[C@H]1C[C@@H]2[C@H]3CCC4=CC(=O)C=C[C@@]4(C)[C@@]3(Cl)[C@@H](O)C[C@]2(C)[C@]1(OC(=O)c1ccco1)C(=O)CCl,,3.98 µM (active)
C/C(CCN1CCCc2nc(C)c(C)cc21)=N\OC[C@@H](C)[C@H](OCc1ccccc1)C(C)C,0.76% [at 11.4 µM],
COc1ccc(/C=C/C(=O)Nc2nc(C)cc(C)n2)cc1OC,7.99%,
CCc1nc2cc(CC(=O)O)ccc2o1,3.13%,
CN1CCCC2(CCN(C(=O)c3cc(C(F)(F)F)cc(C(F)(F)F)c3)CC2)C1,-5.92%,
O=C(NCc1cccnc1)c1sc2cc(Cl)ccc2c1Cl,-81.1%,
CCCNC(=O)Nc1ccc2c(c1)nc(C)n2C,8.71%,
CCC1OC23CCCCC2C(C#N)(C(=N)O3)C1(C#N)C#N (stereo not drawn),8.79%,
Cc1ccccc1-c1cncnc1NCc1cccnc1,,15.8 µM (active)

Structure (SMILES),"activity, negative = inhibition",AC50
Nc1ncc(-c2ccccc2)n1CC1CCCO1 (stereo not drawn),,3.55 µM (active)
c1cncc(-c2nc(NCCN3CCOCC3)c3ccccc3n2)c1,,10 µM (active)
COc1ccccc1Cn1c(=S)[nH]c2cc(C(=O)N3CCN(C)CC3)ccc2c1=O,2.19%,
NS(=O)(=O)c1ccc(CCNC(=O)C2CCCN2C(=O)OCc2ccccc2)cc1 (stereo not drawn),-16.8%,
CCCCOC(=O)CSc1nnc(-c2cc(OC)c(OC)c(OC)c2)o1,-2.6%,
CCOC(=O)Cc1csc(NC(=O)CCCCCN2C(=O)c3ccccc3C2=O)n1,,14.1 µM (active)
O=c1cc(-c2ccccc2)oc2cc(O)c(O)c(O)c12,-2.03%,
CCCCn1cnc2c(c(CC#N)nn2-c2ccccc2)c1=N,,0.398 µM (active)
CCC(=O)NC(Nc1sc2c(c1C(=O)OC)CCCC2)(C(F)(F)F)C(F)(F)F,2.09%,
CCOC(=O)N/N=C/c1ccccc1F,-9.33%,
CCNc1ncc2nc(-c3cc(F)cc(F)c3)c(=O)n(Cc3cccs3)c2n1,1.18%,
CCCn1c2c(c(O)c(C(=O)NCc3ccccc3)c1=O)CCCC2,,10 µM (active)
Cc1c(Cl)cccc1Nc1ccccc1C(=O)O,-2.06% [at 25.6 µM],
CC1Cc2ccccc2N1C(=O)Cn1cc([N+](=O)[O-])cn1 (stereo not drawn),-4.04%,
O=[N+]([O-])c1cc(/C=N/O)ccc1SCc1ccccc1,16%,
CCNC(=O)COC(=O)c1cc(-c2ccc(OC)cc2)nc2ccccc12,-27.2%,
O=C(NNc1nc2ccccc2s1)c1ccccc1F,-25.1%,
CC(Sc1nnc(Cc2cccs2)n1C1CCCCC1)C(N)=O (stereo not drawn),2.37%,
CCN1C(=O)C(O)(CC(=O)/C=C/C=C/c2ccccc2)c2ccccc21 (stereo not drawn),-17.9%,
Cc1cccc(NC(=S)N2CCC(N(C)CC3CCCO3)CC2)c1C (stereo not drawn),-16.1%,
COc1ccc(CNc2nc(-c3c(C)noc3C)nc3ccccc23)c(OC)c1,-13.2%,
Cn1cc(-c2nc3cncnc3n(-c3ccccc3)c2=O)c2ccccc21,-7.45%,
COc1cc2nc(N3CC=[N+](C(=O)c4ccco4)CC3)nc(N)c2cc1OC,-10%,
Cc1cc(NC(=O)c2ccco2)ccc1-n1cnnn1,-7.42%,
O=C(O)C[n+]1ccccc1,-8.09% [at 11.4 µM],
